The entries come from a sample that favours hits as a whole.
ERK EGF block = qHTS Assay for Inhibitors of the ERK Signaling Pathway using a Homogeneous Screening Assay; Stimulation with EGF | HEK293-V1b, EGF-stimulated phospho-ERK AlphaScreen | Potency, µM (highest dose often 11.5 µM), for the others: at the highest dose activity change, negative = inhibition, usual class: inhibitors | hit rate 0.41% among 130,000;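 further: potency means the concentration at half of the fitted maximal effect; plate controls were stimulated vehicle wells for no effect and unstimulated vehicle basal for full effect; nearly all actives have a fitted effect of over 55% in size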
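Readout: AlphaScreen signal for phosphorylated ERK in lysed HEK293 cells stably expressing V1b. Stimulus 25 nM EGF, 5 min, following 30 min compound exposure. Data scaled to DMSO basal and full EGF activation.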
c-Raf inh = Assay for Inhibitors of the ERK Signaling Pathway using a Homogeneous Screening Assay: c-Raf Inhibition | shares compounds with ERK EGF block | c-Raf kinase inhibition, homogeneous biochemical assay | activity change, negative = inhibition, % at 76.9 µM | 70 tested, under 10 active | AID 1728, 2009
MEK1 kinase inh = Assay for Inhibitors of the ERK Signaling Pathway using a Homogeneous Screening Assay: MEK Inhibition. 70 tested, under 10 active. homogeneous MEK kinase activity assay, ERK pathway. shares compounds with ERK EGF block. Potency, µM (titrated, usually from 76.9 µM), without a hit: at the top dose activity change, negative = inhibition, usual class: inhibitors
Target sequence (Q02750 whole entry, looked up): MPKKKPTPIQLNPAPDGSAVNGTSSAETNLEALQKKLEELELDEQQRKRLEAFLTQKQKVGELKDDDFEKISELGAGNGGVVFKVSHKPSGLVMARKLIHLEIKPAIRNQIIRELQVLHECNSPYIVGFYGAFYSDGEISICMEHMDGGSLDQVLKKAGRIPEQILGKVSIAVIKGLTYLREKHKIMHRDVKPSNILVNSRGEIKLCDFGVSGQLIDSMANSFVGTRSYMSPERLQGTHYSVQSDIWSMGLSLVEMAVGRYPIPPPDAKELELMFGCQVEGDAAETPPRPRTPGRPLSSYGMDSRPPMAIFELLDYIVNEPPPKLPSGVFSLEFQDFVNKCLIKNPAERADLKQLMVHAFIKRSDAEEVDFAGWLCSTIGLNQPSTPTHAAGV
Numbers without * were called inactive; u = inconclusive; x = no result shown; ! = not confirmed by another sample; [ ] = another dose, or the depositor's remark. The call rests on the fitted dose curve; in most records, active means well fitted curve in the direction sought with a large enough effect; inconclusive means small, poorly fitted or top-dose-only effect, or another doubt; inactive means no such curve, though single readings can be large; an effect the other way counts as inactive or inconclusive.

SMILES	ERK EGF block	others
C[C@@H](Cc1cccc(C(F)(F)F)c1)NCCCc1ccccc1	1%
CNc1ccc2oc(C[C@H]3O[C@]4(CC[C@H]3C)O[C@H]([C@H](C)C(=O)c3ccc[nH]3)[C@H](C)C[C@H]4C)nc2c1C(=O)O	-15%
CC1N(P(=O)(c2ccccc2)c2ccccc2)CC(O)(c2ccccc2)CC12CC2 (stereo not drawn)	-3%
COC(=O)[C@@]1(Cc2ccccc2)[C@H]2c3cc(C(=O)N(C)C)n(C)c3C[C@H]2CN1C(=O)c1ccccc1	6%
O=C1/C(=C\c2ccccc2)C[C@@]2(O)[C@H]3Cc4ccc(O)c5c4[C@@]2(CCN3CC2CC2)[C@@H]1O5	0%
CC(=O)Oc1ccc(Cl)c2cccnc12	-1%
C[Se]C[C@H](N)C(=O)O	2%
CC(=O)[O][Hg][c]1ccccc1	14µM*
CN[C@@H]1C[C@H](c2ccc(Cl)c(Cl)c2)c2ccccc21	10%
C[C@]12CC[C@@H](O)CC1CCC1C2CC[C@]2(C)C(=O)CC[C@@H]12 (stereo partly drawn)	14%
CN(C(=O)Cc1ccc(Cl)c(Cl)c1)[C@H](CN1CCCC1)c1cccc(N=C=S)c1	4%
CN1CCc2cc(O)cc3c2C1Cc1ccc(O)c(O)c1-3 (stereo not drawn)	17%
Cc1cc(C)cc(C(=O)OC2C[C@H]3CC[C@@H](C2)N3C)c1 (stereo partly drawn)	7%
NCC(=O)c1ccccc1	21%
C=C(C=O)C[C@@H]1C[C@H](O)C2OC3C[C@]4(C)OC5/C=C\CC6OC7C(CC=CCC6OC5CCCC4OC3CC2O1)OC1CC2OC3CC(=O)OC3C[C@@H](C)C[C@@]2(C)OC1C[C@@H]7C (stereo partly drawn)	4µM*
CCCCCC1C(=O)O[C@H](C)[C@@H](NC(=O)c2cccc(NC=O)c2O)C(=O)OC(C)C1OC(=O)CC(C)C (stereo partly drawn)	11%
COc1ccc(-c2nc3ccccc3c(=O)n2-c2ccc(OC)cc2)cc1	-13%
CN(N=O)c1ccc(O)c(O)c1	16%
CC1=C(O)C(=O)C=C2C1=CC=C1[C@]2(C)CC[C@@]2(C)C3C[C@](C)(C(=O)O)CC[C@@]3(C)CC[C@@]12C (stereo partly drawn)	16µM*
CNc1ccc2oc(C[C@H]3O[C@@]4(CC[C@H]3C)O[C@H]([C@H](C)C(=O)c3ccc[nH]3)[C@H](C)C[C@H]4C)nc2c1C(=O)O	14µM*!
Oc1cc2c(cc1O)[C@H]1c3ccccc3CN[C@H]1CC2	-2%
CC(C)(O)C1C2OC(=O)C1[C@]1(O)C[C@H]3O[C@]34C(=O)O[C@H]2[C@]14C (stereo partly drawn) (tested in a mixture with another compound)	18%
NC(CO)Cc1ccccc1 (stereo not drawn)	9%
CN1[C@@H]2CC[C@H]1CC(OC(c1ccc(F)cc1)c1ccc(F)cc1)C2 (stereo partly drawn)	7%
CC1OC(=O)C(C(C)C)NC(=O)C(C(C)C)OC(=O)C(C(C)C)NC(=O)C(C)OC(=O)C(C(C)C)NC(=O)C(C(C)C)OC(=O)C(C(C)C)NC(=O)C(C)OC(=O)C(C(C)C)NC(=O)C(C(C)C)OC(=O)C(C(C)C)NC1=O (stereo not drawn)	7%
SMILES	ERK EGF block	others
O=c1[nH]c(O)c(/C=C2/C=CC(c3cc(Cl)ccc3Cl)=N2)c(=O)[nH]1	28µM*
Cc1cc(/C=C2/C(=O)NC(=O)N(Cc3ccco3)C2=O)c(C)n1-c1ccccc1	6%
CC(C)COC(=O)c1ccccc1C(=O)OCC(C)C	-11%[57.5 µM]
CC(=O)[C@@H]1CC[C@@H]2[C@@H]3CCC4=CC(=O)CC[C@@]4(C)[C@H]3CC[C@]21C	-7%[25.7 µM]
C=C(COC(C)=O)CC1CC(O)[C@]2(C)OC3CC4OC5C[C@]6(C)O[C@]7(C)CCC8OC9C[C@]%10(C)OC%11C(C)=CC(=O)OC%11CC%10OC9C[C@@H](C)C8OC7CC6O[C@]5(C)C/C=C\C4OC3CC2O1 (stereo partly drawn)	-11%[57.5 µM]
COC(=O)[C@]1(C)CC[C@@]2(C)CC[C@@]3(C)C4=CCc5c(cc(O)c(O)c5C)[C@]4(C)CC[C@@]3(C)C2C1 (stereo partly drawn)	21%
CC(C)n1c(O)c(C2c3cc(Cl)ccc3Oc3[nH]c(=O)n(C(C)C)c(=O)c32)c(=O)[nH]c1=O (stereo not drawn)	3.2µM*
CN(C)C1C(=O)C(C(N)=O)=C(O)[C@@]2(O)C(=O)C3=C(O)c4c(O)ccc(Cl)c4[C@](C)(O)C3CC12 (stereo partly drawn)	-4%
CC(C)=CCCC1(C)C=Cc2c(O)c3c(c(CC=C(C)C)c2O1)OC12C(=CC4CC1C(C)(C)OC2(C/C=C(/C)C(=O)O)C4O)C3=O (stereo not drawn)	37%
CCn1nc(/C=C/c2ccccc2)nc2c(=O)n(C)c(=O)nc1-2	-2%
C[C@@]12CC[C@H]3[C@@H](CCC4=CC(=O)CC[C@]43C)[C@H]1CC[C@H]2C(=O)CO	11%[25.7 µM]
CC(=O)OC1C[C@H](O[C@@H]2C(O)C[C@H](O[C@@H]3C(O)C[C@@H](OC4CC[C@]5(C)C(CCC6C5CC(O)[C@@]5(C)C(C7=CC(=O)OC7)CC[C@@]65O)C4)OC3C)OC2C)O[C@H](C)[C@H]1O[C@H]1OC(CO)C(O)C(O)C1O (stereo partly drawn)	18%
Cc1ccc(/C=C2\C(=O)NC(=S)N(c3ccc(F)cc3)C2=O)s1	5%
CC[C@@H]1CN2CCc3cc(OC)c(OC)cc3[C@H]2C[C@@H]1C[C@H]1NCCc2cc(OC)c(OC)cc21	-15%[25.7 µM]
CO[C@@H](C)[C@](O)(C(=O)OCC1=CCN2CC[C@@H](O)[C@H]12)C(C)C	16%[25.7 µM]
CCNC(=O)[C@@H]1O[C@@H](n2cnc3c(N)ncnc32)[C@H](O)[C@H]1O	-14%
c1ccc(N2CCCC3(CCNCC3)C2)nc1	-4%
CC1CC[C@@]2(OC1)OC1C(O)C3C4CC[C@H]5CC(O[C@@H]6O[C@@H](CO)[C@H](OC7OC(CO)C(O)C(OC8OCC(O)C(O)[C@H]8O)[C@@H]7O[C@@H]7OC(CO)[C@H](O)[C@@H](O[C@@H]8OC(CO)C(O)C(O)C8O)C7O)C(O)C6O)C(O)C[C@]5(C)C4CC[C@]3(C)C1C2C (stereo partly drawn)	7.1µM*
C(=C/c1ccccc1)/CN1CCN(CCOC(c2ccccc2)c2ccccc2)CC1	-12%
Cc1ccc(N2C(=O)NC(=O)/C(=C\c3cc(C)n(-c4sc5c(c4C#N)CCCC5)c3C)C2=O)cc1	0%
Cc1cccc(-n2c(-c3cccs3)nc3ccccc3c2=O)c1	12%
CCC1C2CC3C4N(C)c5ccccc5[C@]45CC(C2C5O)N3C1O (stereo partly drawn)	21%
CC(C)=CCCC1(C)C=Cc2c(O)c3c(c(CC=C(C)C)c2O1)OC12C(=CC4CC1C(C)(C)OC2(C/C=C(/C)C(=O)O)C4=O)C3=O (stereo not drawn)	16µM*
CC1CC[C@@]2(OC1)O[C@@H]1[C@@H](O)[C@H]3C4CC[C@H]5C[C@@H](O[C@@H]6O[C@H](CO)[C@H](O[C@@H]7O[C@H](CO)[C@@H](O)[C@H](O[C@@H]8OC[C@@H](O)[C@H](O)[C@H]8O)[C@H]7O[C@@H]7O[C@H](CO)[C@@H](O)[C@H](O[C@@H]8O[C@H](CO)[C@@H](O)[C@H](O)[C@H]8O)[C@H]7O)[C@H](O)[C@H]6O)[C@H](O)C[C@]5(C)C4CC[C@]3(C)[C@H]1[C@@H]2C (stereo partly drawn)	-3%
CCn1nc(-c2cccs2)nc2c(=O)n(C)c(=O)nc1-2	x	c-Raf inh=u;MEK1 kinase inh=0.89µM*
CCOC(=O)C1CCN(/C=C2/C(=O)NC(=S)N(c3ccccc3F)C2=O)CC1	2%
C[C@]12[C@H](O)CC3C(CC[C@@H]4C[C@@H](O)CC[C@]34C)[C@@]1(O)CC[C@@H]2C1=CC(=O)OC1 (stereo partly drawn)	-13%
O=c1c2ccccc2nc(-c2ccccc2)n1-c1ccccc1	-8%[57.5 µM]
O=C1CC[C@@]2(O)C3Cc4ccc(O)c5c4C2(CCN3CC2CC2)[C@H]1O5 (stereo partly drawn)	6%
COC(=O)C12CC3=CCC4C(=O)N(c5ccccc5)C(=O)C4C3Cc3ccccc3[C@@H]1CNC2=O (stereo partly drawn)	0%
